TDP1 block – inhibitors of human tyrosyl-DNA phosphodiesterase TDP1 | Potency, µM (series often up to 130 µM), hits mostly inhibitors | hit rate 0.28% among 350,000 | AID 485290 | Q9NUW8 | recombinant TDP1, AlphaScreen DNA substrate cleavage; also: nearly all actives have a fitted effect of over 40% in size
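Recombinant human Tdp1 (E. coli-expressed, 1 nM final) preincubated with compounds 15 min at room temperature, then 5'-biotin/3'-phosphotyrosine-FITC DNA substrate (15 nM final) added for 5 min. AlphaScreen beads (10 ug/ml final) added 10 min; cleavage lowers signal.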
POLK inh – inhibitors of human DNA polymerase kappa | Potency, µM (series often up to 107 µM), hits mostly inhibitors | Q9UBT6 | AID 588579 | hit rate 0.53% among 400,000 | purified Pol kappa, fluorescent DNA synthesis assay, 10 min
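First, compounds were pin-transferred onto 10 nM Pol kappa. After 15 min at room temperature, substrate was added to 50 nM final. Fluorescence was then measured kinetically at 0 and 10 min.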
POLB inh – blocks human DNA polymerase beta activity | P06746 | AID 485314 | hit rate 1.3% among 340,000 | Potency, µM (doses to about 114 µM), actives largely listed as inhibitors | Pol beta primer extension/strand displacement, fluorescence kinetic
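Preincubation: enzyme (10 nM) with compound, 15 min, RT. Reaction: substrate added to 50 nM final. Reads: 0 and 10 min. Analysis: normalized, Hill fit.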
Pol eta inh – blocks human DNA polymerase eta activity; Q9Y253; recombinant Pol eta, fluorescent DNA replication assay; Potency, µM (top dose mostly 114 µM), most hits filed as inhibitors; hit rate 1.2% among 390,000
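Pol eta at 10 nM preincubated with compounds 15 min at room temperature; reaction started with fluorescent substrate (50 nM final) and read kinetically at 0 and 10 min.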
FEN1 inh – human FEN1 inhibition; Potency, µM (series often up to 114 µM), most hits filed as inhibitors; hit rate 0.35% among 390,000; Recombinant FEN1 flap cleavage, fluorescence, 15 min; P39748; also: nearly all actives have a fitted effect of over 65% in size
Target sequence (P39748 whole entry, looked up): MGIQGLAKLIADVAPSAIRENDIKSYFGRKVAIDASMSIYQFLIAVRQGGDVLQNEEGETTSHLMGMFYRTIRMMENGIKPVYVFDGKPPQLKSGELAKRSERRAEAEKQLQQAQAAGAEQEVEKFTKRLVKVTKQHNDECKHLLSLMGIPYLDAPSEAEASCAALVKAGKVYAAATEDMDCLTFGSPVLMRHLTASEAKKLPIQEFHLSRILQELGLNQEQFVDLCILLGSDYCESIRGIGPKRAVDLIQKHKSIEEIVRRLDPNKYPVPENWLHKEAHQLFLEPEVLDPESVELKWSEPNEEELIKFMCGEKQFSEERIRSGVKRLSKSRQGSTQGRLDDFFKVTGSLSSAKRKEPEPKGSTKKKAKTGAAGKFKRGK
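Recombinant FEN1 (10 nM) was preincubated with pin-transferred compounds for 15 min at room temperature, then flap DNA substrate (50 nM final) was added. Plates were read at 0 and 15 min, and normalized concentration–response data were fitted to a four-parameter Hill equation.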
POLI inh – blocks human DNA polymerase iota activity; AID 588590; Q9UNA4; Pol iota fluorescent replication assay, 10 min; Potency, µM (highest dose often 115 µM), hits mostly inhibitors; hit rate 1% among 390,000
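Fluorescent replication assay read twice, at 0 min and 10 min after adding 50 nM (final) substrate. Enzyme (10 nM) and compounds were first incubated 15 min at room temperature; enzyme-free buffer wells were negative controls.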
Hits are given with their value; i = inactive; ? = inconclusive; nt = no result shown; ! = a repeat was not active; [ ] = remark or other dose. This is a sample that favours compounds with a hit; in the whole collection about 2.4% have one here. Calls follow the shape of the dose curve; as a rule, active = well fitted curve in the direction sought with a large enough effect; inconclusive = small, poorly fitted or top-dose-only effect, or another doubt; inactive = no such curve, though single readings can be large; an effect the other way counts as inactive or inconclusive.

SMILES	TDP1 block	POLK inh	POLB inh	Pol eta inh	FEN1 inh	POLI inh
CCN(CC)CCN(C(=O)c1ccco1)c1nc2cc(C)cc(C)c2s1	i	i	56µM	i	i	i
Cn1nnc(NC(=S)NC(=O)/C=C/c2ccco2)n1	i	?	?	17.8µM	?	?
N/C(=N\OC(=O)CCCc1ccccc1)c1ccccc1	56.2µM	i	i	i	i	i
Cc1onc(-c2ccccc2)c1C(=O)Nc1sc2c(c1C(N)=O)CCC2	i	?	?	?	?	?
O=S(=O)(Nc1nccs1)c1cc(Cl)ccc1Cl	i	i	i	25µM	i	?
CN(C)/C=C1/C(=O)N(c2ccc([N+](=O)[O-])cc2)N=C1c1ccccc1	i	nt	i	nt	nt	nt
O=C(/C=C/c1ccco1)Nc1cc(Cl)ccc1C(=O)O	i	?	22.4µM	10µM	i	?
Cc1nn(C)c(C)c1N1C(=O)c2cccc3c(N)ccc(c23)C1=O	i	i	i	i	i	i
CC(C)ON(C(C(=O)NO)C(C)C)S(=O)(=O)c1ccc(-c2ccccc2)cc1 (stereo not given)	i	i	nt	nt	nt	nt
Cc1ccc2c(c1)Oc1ccc(NC(=O)CCl)cc1C(=O)N2	i	i	i	79µM	i	i
Cc1ccc(S(=O)(=O)N2[C@@H](c3ccc(C(C)(C)C)cc3)C(C(=O)O)=CC[C@H]2c2cccs2)cc1	i	i	nt	i	i	i
CCc1nnc(NS(=O)(=O)c2ccc(N/C=C\C(=O)c3cccc4ccccc34)cc2)s1	i	i	i	44.7µM	i	i
COc1ccc(NS(=O)(=O)c2ccc(I)cc2)cc1N1CCN(C)CC1	i	i	nt	nt	nt	nt
O=C(c1cc(-c2cccc(Cl)c2)on1)N1CCCCCC1	i	i	i	i	i	i
COc1ccc(-c2nnc(SCC(=O)Nc3cccc(C)c3)s2)cc1	i	i	i	i	i	i
COc1ccc(Cl)cc1NC(=O)CSc1nnc2[nH]c(=O)cc(-c3ccccc3)n12	i	i	i	89.1µM	i	i
O=S(=O)(Nc1ccc(S(=O)(=O)Nc2nccs2)cc1)c1ccc(Br)cc1	i	i	i	i	i	i
CSc1nc(=S)c2[nH]c(=S)[nH]c2[nH]1	i	i	i	i	i	14µM
Fc1ccc(-c2nn3c(C4COc5ccccc5O4)nnc3s2)cc1 (stereo not given)	i	i	i	i	i	i
COC(=O)c1ccccc1NC(=O)Cn1c(=O)n(CCCCC(=O)NCc2ccc3c(c2)OCO3)c(=O)c2ccccc21	i	i	i	i	i	i
O=C(Nc1scc(-c2ccc(F)cc2)c1C(=O)O)c1ccco1	i	i	i	i	i	?
Cc1ccc(Cl)cc1NS(=O)(=O)c1cc2c(cc1F)NC(=O)CC2	i	nt	nt	nt	nt	nt
C=CCNC(=O)CN1CCC(O)(c2ccc(F)cc2)CC1	i	i	i	i	i	100µM
Cc1cccc(-c2nnn3c2nc(NCCc2ccc(S(N)(=O)=O)cc2)c2ccccc23)c1	i	i	10µM	?	i	?
COc1cccc(NC(=O)c2cc(-c3ccco3)nc3ccccc23)c1	nt	?	nt	?	i	?
SMILES	TDP1 block	POLK inh	POLB inh	Pol eta inh	FEN1 inh	POLI inh
CN(C)/C=C/C(=O)c1ccc(-c2ccc(Cl)cc2Cl)o1	i	i	31.6µM	i	i	i
CC(=O)NC1=NC(=O)/C(=C/c2cn(C(C)=O)nc2-c2ccccc2)S1	nt	i	i	?	?	22.4µM
CC1=C(C(=O)OCc2ccc([N+](=O)[O-])cc2)N2C(=O)C(NC(=O)Cc3ccccc3)C2SC1 (stereo not given)	nt	i	i	i	i	?
C[C@@H]1O[C@H](O[C@@H]2[C@@H](Oc3cc(O)c4c(c3)O[C@H](c3ccc(O)cc3)CC4=O)O[C@@H](CO)[C@@H](O)[C@H]2O)[C@@H](O)[C@H](O)[C@@H]1O	i[21 µM]	i[12 µM]	nt	nt	nt	nt
CC1O[C@@H](O[C@@H]2C(O)C[C@H](O[C@@H]3C(O)C[C@@H](OC4CC[C@@]5(C)C6CC(O)[C@@]7(C)C(C8=CC(=O)OC8)CC[C@@]7(O)C6CC[C@@H]5C4)OC3C)OC2C)CC(O)[C@H]1O (stereo not given in full)	i	i	nt	nt	nt	nt
COc1cccc(C(=O)Nc2cc(NC(=O)c3cccs3)ccc2C)c1	6.3µM	i	i	i	i	i
O=Cc1cc2c3c(c1)CCCN3CCC2	nt	i	nt	nt	i	i
Cc1csc(C)[n+]1CCC1CCCCC1	nt	i	nt	nt	i	i
CN(C)c1ccc(/C=c2\[nH]c(=O)/c(=C\c3ccc(N(C)C)cc3)[nH]c2=O)cc1	nt	i	nt	nt	i	?
CC(=O)OCC(=O)[C@@]1(O)CCC2C3CCC4=CC(=O)CC[C@]4(C)C3=CC[C@@]21C (stereo not given in full)	nt	i[19.4 µM]	nt	nt	nt	nt
CC(CN1CCN(c2ccccc2)CC1)c1ccccc1 (stereo not given)	i	i	i	i	i	44.7µM
COc1ccc(/C=N/NC(=O)c2ccc(=O)[nH]n2)cc1OC	i	?	7.9µM	?	i	100µM
Cc1nnn(-c2nonc2N)c1C(=O)N/N=C/c1ccccc1O	i	i	44.7µM	?	i	?
O=C(NNC(=O)c1ccc(NC(=O)c2ccccc2)cc1)c1ccccc1	i	i	79µM	i	i	?
COc1ccc(C(=O)Nc2ccc(OC)c([N+](=O)[O-])c2)cc1Br	i	i	20µM	?	i	i
NC(N)=NCCC[C@H](N)C(=O)NCC(=O)N[C@@H](CC(=O)O)C(=O)N[C@@H](CO)C(=O)O	i	i	nt	nt	nt	nt
COc1[nH]c(/N=C/c2ccccc2)c(C#N)c1C#N	i	?	89.1µM	i	50.1µM!	79.4µM
Cc1cccc(S(=O)(=O)c2cn(Cc3ccc(F)cc3)c3cc(N4CCOCC4)c(F)cc3c2=O)c1	i	i	i	i	i	i
Cc1ccccc1C(=O)Nc1ccc(C(=O)N/N=C/c2ccc(F)cc2)cc1	i	i	39.8µM	i	i	i
COc1ccc(-c2cc3nc(C)c(CCC(=O)Nc4ccccc4C(C)=O)c(C)n3n2)c(OC)c1	i	i	i	i	i	i
CCCCCc1c2c(cc(O)c1C(=O)O)OC(=O)c1c(cc(OC)cc1C(=O)CCCC)O2	i	?	50.1µM	79.4µM	i	?
NS(=O)(=O)c1ccc(N=Nc2ccc(O)c3ncccc23)cc1	nt	i	i	?	i	i
COC(=O)Cc1cc(=O)n(-c2nc3ccccc3[nH]2)[nH]1	i	i	79µM	i	i	i
COC(=O)C1CCN(C(=O)COC(=O)CNS(=O)(=O)c2ccc(SC)c([N+](=O)[O-])c2)CC1	35.5µM	i	nt	?	i	79.4µM
CCOC(=O)c1noc2ncn(CC(=O)Nc3cccc(Cl)c3)c(=O)c12	i	i	i	i	i	?
Cc1onc(-c2ccccc2)c1C(=O)Nc1sc2c(c1C#N)CCC2	i	?	20µM	28µM	?	20µM
O=C(CNC(=O)c1ccc(F)cc1)N/N=C/c1cc(Br)ccc1OC(=O)/C=C/c1ccco1	nt	i	?	56µM	i	?
